The results in this text go back to PubChem BioAssay (NCATS).

Results filed as inconclusive are left out. Unmarked numbers belong to inactive results. The call rests on the fitted dose curve; in most records, active means well fitted cell-killing curve with a large enough effect; inconclusive means small, poorly fitted or top-dose-only effect, or effect the other way; inactive means flat fitted curve, though single readings scatter.
On the % scale 0 is the no-effect control and ±100 the full control effect.

The subject of the test is Tov112D. The test is described as follows: Primary qHTS to identify gynecologic anti-cancer compounds using libraries of approved drugs and bioactive compounds (AID 1345084). Further: nearly all actives have a fitted effect of over 55% in size. Conditions: Gynecologic cancer cell panel viability, ATPlite luminescence, 48 h; series mostly up to 57.5 µM; activity change, negative = cytotoxicity: at the top concentration. The essentials:
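Five-concentration response, 48 h; readout is ATP-driven luciferase luminescence.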
On to `COc1cnc(-c2ccc(Cn3c(CC(C)(C)C(=O)O)c(SC(C)(C)C)c4cc(OC[C@@H]5Cc6ccccc6N5C(C)=O)ccc43)cc2)nc1`, for which the “activity change, negative = cytotoxicity” value is 16.9% [at 38.5 µM].
`COC(=O)C(CC1CCCC1)c1ccc(S(C)(=O)=O)cc1` (stereo not drawn): the “activity change, negative = cytotoxicity” value is 0.316%.
On to `N#Cc1cccc(-c2c[nH]c3ncnc(N4CCOCC4)c23)c1`, for which the “activity change, negative = cytotoxicity” value was 15.1%.
Regarding `CC(=O)O[C@@H]1[C@@H](O)[C@H](C)O[C@@H](O[C@H]2[C@@H]3C=CO[C@@H](O[C@@H]4O[C@H](CO)[C@@H](O)[C@H](O)[C@H]4OC(C)=O)[C@@H]3[C@@]3(CO)O[C@@H]23)[C@@H]1OC(=O)/C=C/c1ccc(O)cc1`, the “activity change, negative = cytotoxicity” value is 1.5% [at 25.3 µM].
With `COc1ccc(-n2[nH]c3c(cnc4ccccc43)c2=O)cc1`, the “activity change, negative = cytotoxicity” value was 1.25%.
As for `COc1cc(/C=C/C(=O)OC[C@H]2O[C@@H](OC3OC=C(C(=O)O)C4C(O)CC(C)(O)C34)[C@H](O)[C@@H](O)[C@@H]2O)cc(OC)c1O` (stereo partly drawn), the figure is 7.17% [at 25.3 µM]; as for `CC1(C)CC[C@]2(C(=O)O[C@@H]3O[C@H](CO)[C@@H](O)[C@H](O)[C@H]3O)CC[C@]3(C)C(=CCC4[C@@]5(C)CC[C@H](O[C@@H]6O[C@H](C(=O)O)[C@@H](O)[C@H](O)[C@H]6OC6OC(CO)C(O)C(O)C6O)C(C)(C)C5CC[C@]43C)[C@@H]2C1` (stereo partly drawn), 7.56% [at 11.6 µM]; as for `CC1(C)CCC[C@]2(C)C1CC=C(CO)[C@H]2CC/C(=C/CO)CO` (stereo partly drawn), 1.61% [at 38.5 µM].
With `CCC(C)C(N)C(=O)NCCN1CCOCC1` (stereo not drawn), the “activity change, negative = cytotoxicity” value was 12%.
As for `N#Cc1cccc(-c2nc(-c3cccnc3)no2)c1`, the figure is -1.93% [at 25.3 µM]; as for `CC1CCC2C(C)(C)[C@H](O)CC[C@]2(C)C12Cc1c(O)cc3c(c1O2)CN(C(CCC(=O)O)C(=O)O)C3=O` (stereo partly drawn), 2.88% [at 25.3 µM]; as for `CC1=C2C(=O)C=C(CO)C2[C@H]2OC(=O)[C@H](C)[C@@H]2[C@@H](OC(=O)Cc2ccc(O)cc2)C1` (stereo partly drawn), -4.67% [at 25.3 µM].
As for `CC1=CCC[C@@H]2[C@](CCc3ccoc3)(C(=O)O)[C@H](C)CC[C@@]12C`, the figure is 0.46% [at 38.5 µM].
As for `CC1CC(=O)C2C(O)(C1)CC(O)C13OC1c1c(O)cccc1C(=O)C23O` (stereo not drawn), the figure is 1.32% [at 38.5 µM]; as for `COc1cc([C@H]2OC[C@](O)(Cc3ccc(O[C@@H]4O[C@H](CO)[C@@H](O)[C@H](O)[C@H]4O)c(OC)c3)[C@@H]2CO)ccc1O`, 7.77% [at 25.3 µM]; as for `CN1CCCC1Cc1c[nH]c2ccc(CCS(=O)(=O)c3ccccc3)cc12` (stereo not drawn), 2.58%.
`COC1CC(O[C@H]2CC[C@@]3(C)C(=CC[C@]4(O)C3[C@H](O)[C@@H](O)[C@]3(C)[C@@H]([C@H](C)O)CC[C@@]34O)C2)OC(C)C1OC1CC(OC)C(OC2CC(OC)C(OC3OC(C)C(OC4OC(CO)C(O)C(O)C4O)C(OC)C3O)C(C)O2)C(C)O1` (stereo partly drawn): the activity change, negative = cytotoxicity is 1.61% [at 11.6 µM].
`C/C=C1/[C@H](O[C@@H]2O[C@H](CO)[C@@H](O)[C@H](O)[C@H]2O)OC=C2C(=O)O[C@@H]3C[C@@H](C(C)CO)[C@H](COC(=O)C[C@H]21)[C@H]3C` (stereo partly drawn): the “activity change, negative = cytotoxicity” value was 4.69% [at 25.3 µM].
As for `C[C@@H](c1ccccc1)N(C(N)=NC#N)c1cccc2ncccc12`, the “activity change, negative = cytotoxicity” value is -1.14%.
Take `COc1cc(/C=C/C(=O)OC[C@H]2O[C@@H](OC3CC(C)=C(C(=O)O)C(C)(C)C3)[C@H](O)[C@@H](O)[C@@H]2O)cc(OC)c1O` (stereo partly drawn): the “activity change, negative = cytotoxicity” value is 6.34% [at 25.3 µM].
For the molecule `CCC(C)C(=O)O[C@H]1C[C@](C)(O)[C@]23OC(C)(C)[C@H](C[C@H](OC(=O)c4ccccc4)[C@]2(COC(C)=O)[C@H]1OC(=O)C(C)CC)[C@H]3OC(C)=O` (stereo partly drawn), the “activity change, negative = cytotoxicity” value is -0.501% [at 25.3 µM].
As for `CC(=O)NC1CC(=O)C23C(=O)NC(Cc4c[nH]c5ccccc45)C2C(C)=C(C)C(O)C3/C=C/CC(C)/C=C(/C)C(O)C1O` (stereo not drawn), the figure is 8.34% [at 25.3 µM]; as for `COc1ccc(N2CCN(CCCNC(=O)Cn3c(=O)c4cccn4c4c(C)ccnc43)CC2)cc1`, 12.4%; as for `OC[C@H]1O[C@@H](OCc2ccccc2)[C@H](O[C@@H]2OC[C@@H](O)[C@H](O)[C@H]2O)[C@@H](O)[C@@H]1O`, 3.41% [at 25.3 µM].
As for `O=C(/C=C/c1ccc(O)cc1)OC[C@@]1(O)C=C[C@@H]2C(C(=O)O)=CO[C@@H](O[C@@H]3O[C@H](CO)[C@@H](O)[C@H](O)[C@H]3O)[C@@H]21`, the figure is 1.91% [at 25.3 µM].
As for `CC(C)=C1CC2C(CCC2(C)O)C(C)(O)CC1=O` (stereo not drawn), the figure is 8.19%.
In the case of `O=C(/C=C/c1ccc(O)cc1)O[C@H]1[C@H](OC2CCCCC2O)O[C@H](CO)[C@@H](O)[C@@H]1O` (stereo partly drawn), the “activity change, negative = cytotoxicity” value is 7.12% [at 25.3 µM].
As for `O=C(/C=C/c1ccc(O)c(O)c1)O[C@@H]1[C@@H](O)[C@H](OC2CCCCC2O)O[C@H](CO)[C@H]1O` (stereo partly drawn), the figure is -0.17% [at 25.3 µM].
